ROC1-CUL1 inh: inhibitors of human ROC1-CUL1 ubiquitin ligase activity | in vitro K48 di-Ub FRET, acceptor:donor ratio, 45 min | AID 1347404, 2020 | E3 ubiquitin-protein ligase RBX1 (Homo sapiens) + Cullin-1 (Homo sapiens), P62877+Q13616 | inhibition, % at 10 µM | 140,000 compounds, 0.6% hits; in the data active = inhibition above about 25%
Target sequence (P62877 whole entry, looked up): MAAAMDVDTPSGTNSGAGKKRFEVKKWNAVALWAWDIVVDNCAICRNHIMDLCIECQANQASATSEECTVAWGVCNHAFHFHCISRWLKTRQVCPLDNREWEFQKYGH
Target sequence (Q13616 whole entry, looked up): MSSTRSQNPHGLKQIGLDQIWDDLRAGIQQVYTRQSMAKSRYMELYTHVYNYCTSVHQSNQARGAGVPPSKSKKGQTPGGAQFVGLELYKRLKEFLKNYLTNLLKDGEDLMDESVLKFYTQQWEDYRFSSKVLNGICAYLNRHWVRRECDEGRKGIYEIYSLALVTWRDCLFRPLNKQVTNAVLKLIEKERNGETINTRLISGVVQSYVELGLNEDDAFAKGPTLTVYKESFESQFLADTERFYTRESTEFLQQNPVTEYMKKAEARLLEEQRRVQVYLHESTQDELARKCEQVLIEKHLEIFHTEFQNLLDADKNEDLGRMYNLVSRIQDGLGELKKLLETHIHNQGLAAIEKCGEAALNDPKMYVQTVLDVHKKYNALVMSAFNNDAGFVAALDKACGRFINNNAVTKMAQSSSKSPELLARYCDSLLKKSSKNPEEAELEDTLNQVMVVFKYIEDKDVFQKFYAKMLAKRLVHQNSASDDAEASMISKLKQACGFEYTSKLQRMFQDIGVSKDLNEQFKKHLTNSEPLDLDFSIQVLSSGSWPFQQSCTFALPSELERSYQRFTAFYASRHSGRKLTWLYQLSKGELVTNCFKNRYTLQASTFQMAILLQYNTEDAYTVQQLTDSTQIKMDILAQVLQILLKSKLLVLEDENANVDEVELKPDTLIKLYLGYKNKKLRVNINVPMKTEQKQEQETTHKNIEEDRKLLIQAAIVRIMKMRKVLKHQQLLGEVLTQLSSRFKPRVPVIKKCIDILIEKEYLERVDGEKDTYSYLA
Of the large screens only hits and unclear results are named; the others gave an inactive call. Only a selection was taken, and hits are over-represented in it overall.

COC(=O)/C(C#N)=C/c1c(OC)[nH]c2ccccc12	none
CC(Cc1ccccc1)N1CC(=N)ON1 (stereo not given)	none
COc1cc(/C=C2\C(=O)NN(c3ccccc3)C2=O)cc(Br)c1OCCCOc1ccccc1	none
Cc1ccccc1-n1ncc(SCc2ccccc2)c(Cl)c1=O	none
CCOC(=O)C1C(=O)/C(=C/c2cc(C)n(CCOC)c2C)SC1=Nc1ccc(Cl)cc1 (stereo not given)	none
CCC(C)C1c2c(n[nH]c2-c2ccccc2)OC(=N)C1C#N (stereo not given)	none
COc1ccc(-c2occ(C(=O)O)c2C(=O)O)cc1	ROC1-CUL1 inh 47
O=C1SC(SCc2ccccc2Cl)=N/C1=C\c1ccco1	none
O=C(Cc1cccs1)Nc1ccc(Cc2cccc(NC(=O)Cc3cccs3)c2C(=O)O)cc1C(=O)O	ROC1-CUL1 inh 27
CCOc1ccccc1NC(=O)c1cc(Cl)ccc1OC	none
O=C(O)CC1(CC(=O)NCCNC(=O)CC2(CC(=O)O)CCCC2)CCCC1	none
N#CC1C(=N)Oc2n[nH]c(-c3ccc4c(c3)OCO4)c2C1c1cccc(OC(=O)N2CCOCC2)c1 (stereo not given)	none
Cn1c(=O)c2ncc(C(=O)c3ccccc3)nc2n(C)c1=O	none
CCOc1n[nH]c(-c2ccc(Br)cc2)n1	none
CCOC(=O)c1sc(NC(=O)C(F)(F)F)c(C#N)c1C	none
CCOc1cc(/C=C2\C(=O)NN(c3cccc(Cl)c3)C2=O)c(Br)c(Br)c1O	ROC1-CUL1 inh 62.2
O=C(Nc1nnc(CC2=CCCCC2)s1)C12CC3CC(CC(C3)C1)C2	none
Cc1cc(/C=C2\C(=O)N(C)C(=S)N(c3ccccc3)C2=O)c(C)n1-c1cccc(C(=O)O)c1	ROC1-CUL1 inh 28
O=C(CC1(c2cccc(C(F)(F)F)c2)CC(=O)N(C2CC2)C1=O)N1CCCCC1c1cccnc1 (stereo not given)	none
COc1cccc(/C=C/C(=O)C2C=C(Br)C=C(Br)C(=O)C2=O)c1 (stereo not given)	none
COCc1[nH]nc2c1C(c1ccc(OC)c(OC)c1)C(C#N)C(=N)O2 (stereo not given)	none
COCCNC(=O)c1cccc(OC2CCN(Cc3ccc(CO)o3)CC2)c1	none
Cc1cccc(CN2C(=O)N=C(Cc3cn(C)c4ccccc34)C2=O)c1	none
O=C(Nc1cc2nn(-c3ccccc3)nc2cc1Cl)c1ccccc1Br	none
N=C(CC(=O)/C=C/c1ccco1)C(F)(F)F	none
O=C(N=Nc1c(O)[nH]c2ccccc12)c1ccccc1N(Cc1ccccc1)S(=O)(=O)c1ccccc1	none
O=C1C2C(c3ccccc3)OC3(C(=O)c4ccccc4C3=O)C2C(=O)N1c1ccc(F)cc1 (stereo not given)	none
CC1=NN(c2ccc(C)cc2)C(=O)/C1=C\c1cccnc1	ROC1-CUL1 inh 82
COc1ccc(N=CC2C(=O)N(c3ccc(C)cc3)C(=O)c3cc(OC)ccc32)cc1 (stereo not given)	none
N=C(N)SCC1=NC(=O)NC(=O)C1	ROC1-CUL1 inh 26
COC12C=CC(CC1)C1C(=O)c3cccc(O)c3C(=O)C12 (stereo not given)	none
Cc1ccc(C(=O)N2CCc3c(cnc(C)c3CNC(=O)c3ccccc3F)C2)c(C)c1	none
O=C1NN(c2ccccc2)C(=O)/C1=C/c1cc(Br)ccc1OCCCOc1ccc(Cl)cc1	none
CCN1C(=O)CC(CC(=O)N2C[C@@H](C)O[C@@H](C)C2)(c2cccc(C(F)(F)F)c2)C1=O (stereo not given in full)	none
CC(C)(C)OC1CC(O)CC2C(=O)c3c(O)ccc(O)c3C(=O)C12 (stereo not given)	none
CC(C)(C)c1ccc(C(=O)Oc2cccc(/C=C3\C(=N)N4N=C(c5ccco5)SC4=NC3=O)c2)cc1	ROC1-CUL1 inh 96
CCOc1ccc(NC(=O)c2c(NC(=O)C(C)(C)C)sc3c2CCC(C)C3)cc1 (stereo not given)	none
CCSc1cnn(-c2ccccc2)c(=O)c1SCC	none
COc1ccc(C2c3c(n[nH]c3-c3ccccc3)OC(=N)C2C#N)cc1CSc1ccccn1 (stereo not given)	none
Cc1cc(N2CCOCC2)c2c(N)c(Br)cc(C)c2n1	none
CC1=NN(c2ccccc2)C(=O)/C1=C/c1ccc(OCCCOc2ccccc2)cc1	none
O=C1NN(c2ccccc2)C(=O)/C1=C/c1ccc(OCc2ccc(Cl)c(Cl)c2)cc1	none
Cc1ccccc1CCC1CCCN(C(=O)CC2CC2)C1 (stereo not given)	none
CC(OC1CC(=O)CC2C(=O)c3c(O)ccc(O)c3C(=O)C12)c1ccc2ccccc2c1 (stereo not given)	ROC1-CUL1 inh 97
Cc1ccc2c(c1)NC(C)(C)c1ssc(=Nc3ccc(C)c(C)c3)c1-2	none
COc1cc(C2C(C(=O)c3ccc4c(c3)CC(C)O4)C(=O)C(=O)N2CC2CCCO2)ccc1O (stereo not given)	none
O=C(Nc1nc(-c2ccc(Cl)cc2)cs1)c1cncc(Br)c1	none
S=C(NCc1ccccc1)N/N=C\c1ccc(Sc2ccccc2)o1	none
Cc1c(C(=O)O)cccc1-c1ccc(/C=C2\SC(=O)N(CC(=O)Nc3ccc4c(c3)OCO4)C2=O)o1	ROC1-CUL1 inh 25.8
CCN(CC)c1nc(N/N=C/c2c3ccccc3cc3ccccc23)nc(Nc2ccccc2)n1	none
CCOC(=O)c1c(C)sc(-c2c(-c3cc(C)ccc3C)[nH]c3c2c(=O)n(C)c(=O)n3C)c1O	none
CCOC(=O)COc1ccccc1C1C2=C(N=C(C)C1C(=O)OC)c1ccccc1C2=O (stereo not given)	none
CCN=C1CC=CC=C(C(=O)/C=C/c2ccccc2Br)C1=O	ROC1-CUL1 inh 36
COc1cc(C(=O)Oc2ccccc2C(C)=O)cc(OC)c1OC	none
Cc1ccc(S(=O)(=O)Oc2cccc(/C=C3/C(=N)N4N=C(CC(C)C)SC4=NC3=O)c2)cc1	none
O=C(CCC1CCCN(C(=O)c2sccc2Cl)C1)NC1CC1 (stereo not given)	none
COc1cc(/C=C2/C(=O)NN(c3ccc(Cl)cc3)C2=O)ccc1OCc1ccc(F)cc1	none
Cc1cc(Cl)ccc1OCCCCCN1CCNCC1	none
C#CCOc1cc(Br)c(/C=C2/C(=O)N(c3cccc(C(=O)O)c3)N=C2c2ccccc2)cc1OC	ROC1-CUL1 inh 90
Nc1nc(-c2ccccc2)c(Cl)nc1-c1ccccc1	none
O=S(=O)(NCCN1CCCCC1)c1ccc2c(c1)OCCO2	none
CCOc1cc(/C=C2\C(=O)NN(c3ccccc3)C2=O)cc(Cl)c1OCCCOc1ccc(Cl)cc1	none
CC(C)NC(=O)C1CCN(C(=O)c2ccccc2F)CC1	none
O=C(CN1C(=O)S/C(=C\c2cccn2-c2cccc(C(=O)O)c2)C1=O)Nc1ccc(Cl)cc1	ROC1-CUL1 inh 48.5
CN=C1CC=C(Br)C=C(C(=O)/C=C/c2ccc(Cl)cc2)C1=O	ROC1-CUL1 inh 63
N=C1C(=O)c2c(N)cccc2C(=O)C1Br (stereo not given)	ROC1-CUL1 inh 102
Cc1ccc2c(CC(=O)N3CCOCC3)coc2c1C	none
COc1ccc(C(=O)N2CCN(c3ccc(N)cc3)CC2)cc1	none
CCOC(=O)C1=C(c2ccccc2)N=c2s/c(=C/c3cccc([N+](=O)[O-])c3O)c(=O)n2C1c1ccc(OC)c(OC)c1 (stereo not given)	none
C=CCOc1ccc(Oc2nc(N(C)C)nc(N(C)C)n2)nn1	none
O=C1C(=O)c2c(C(=O)c3ccccc3)coc2C(Cl)=C1Cl	ROC1-CUL1 inh 89
OC1(CCCN2CCCCC2)c2ccccc2CCc2ccccc21	none
C=CCCC(=O)N1CCc2onc(-c3cccc4ccccc34)c2C1	none
CCOC(=O)CN(C)C(=O)CCc1nnc(Cc2cccc(C(F)(F)F)c2)o1	none
CO/C=C\C=C/c1nnn(-c2ccc(Cl)cc2)n1	ROC1-CUL1 inh 38
O=C1CC(CSCc2ccc(Cl)cc2)=NC(=O)N1	none
CCOc1c(Br)cc(/C=C2/C(=O)N(c3cccc(C(=O)O)c3)N=C2C)cc1OC	ROC1-CUL1 inh 91
CCOC(=O)c1ccccc1NC1=NS(=O)(=O)c2ccccc21	none

Compound activity (PubChem BioAssay)
